We go through 25 compounds from PubChem BioAssay (NCATS).

Molecules are shown by their SMILES. Activity calls are given as the source filed them. Calls follow the shape of the full dose curve.
Potency is read from the fitted curve at half-maximal effect.

The target in one experiment is Catechol O-methyltransferase (Homo sapiens) (UniProt P21964). The experiment in a line: Confirmatory Screen for Target Class Profiling of Small Molecule Inhibitors of Methyltransferases (AID 1745852). As to activity change, negative = inhibition: % is scaled to controls: 0 for no effect and ±100 for the full control effect. As to conditions: MTase-Glo luminescence, SAH detection, recombinant enzyme; measured here: COMT max response; stronger effect = lower value.
Chain of Catechol O-methyltransferase (Homo sapiens) (P21964 whole entry, looked up): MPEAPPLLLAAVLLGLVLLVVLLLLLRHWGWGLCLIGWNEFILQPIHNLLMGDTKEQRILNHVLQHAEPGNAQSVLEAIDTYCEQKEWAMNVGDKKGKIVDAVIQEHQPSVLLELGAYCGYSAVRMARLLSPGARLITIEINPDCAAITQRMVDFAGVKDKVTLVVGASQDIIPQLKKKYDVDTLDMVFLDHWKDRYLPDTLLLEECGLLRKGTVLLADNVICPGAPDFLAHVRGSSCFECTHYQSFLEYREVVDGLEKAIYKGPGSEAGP
On to `Cn1c(=O)c2[nH]c(-c3ccc(S(=O)(=O)O)cc3)nc2n(C)c1=O`, for which the activity is -8.67%.

On to `N=C(N)SCCc1cnc[nH]1`, for which the activity is -3.06%.

Take `Clc1nccc2c1ccc1ccccc12`: the activity was 4.56%.

Take `Oc1cc(O)c2c(c1)O[C@H](c1ccc(O)c(O)c1)[C@@H](O)C2`: the activity is 171%.

On to `NC/C=C\C(=O)O`, for which the activity is -3.77%.

A further experiment has as its target Guanidinoacetate N-methyltransferase (Homo sapiens) (UniProt Q14353). Described as above. As to conditions: MTase-Glo luminescence, SAH detection, recombinant enzyme; activity change, negative = inhibition: at 57.3 µM (top of the series).
Consider `O=c1[nH]ccc2c(O)cccc12`, for which the activity change, negative = inhibition stood at 2.16%.

Take `CCN(CC)CCCCCCCCOC(=O)c1cc(OC)c(OC)c(OC)c1`: the activity change, negative = inhibition worked out at 4.66%.

Consider `CN1Cc2sccc2C(c2ccc(O)c(O)c2)C1` (stereo not given), for which the activity change, negative = inhibition is 1.26%.

In the case of `O=C(O)C1=CC(=C(c2ccc(O)c(C(=O)O)c2)c2ccc(O)c(C(=O)O)c2)C=CC1=O`, the Potency is 24.3 µM (active).

With `Fc1ccc(CN(C2=NCCN2)c2c(Cl)cccc2Cl)cc1`, the activity change, negative = inhibition amounted to 6.96%.

Take `N#C/C(=C\c1ccc(O)c(O)c1)C(=O)NCCCNC(=O)/C(C#N)=C/c1ccc(O)c(O)c1`: the Potency was 4.85 µM (active).

For the compound `CNCCc1cnc(CCC(c2ccccc2)c2ccccc2)[nH]1`, the activity change, negative = inhibition was determined as 3.35%.

For the compound `C=CCN1CCc2c(cc(O)c(O)c2Cl)C(c2ccccc2)C1` (stereo not given), the activity change, negative = inhibition was determined as 5.83%.

Turning to `Nc1ccc2c3c(cccc13)C(=O)NC2=O`, the activity change, negative = inhibition stood at 4.2%.

Turning to `CC1CCN=C(N)S1` (stereo not given), the activity change, negative = inhibition stood at 0.929%.

Take `CCCc1c(-c2ccc(O)cc2)nn(-c2ccc(O)cc2)c1-c1ccc(O)cc1`: the Potency is 43.2 µM (active).

As for `CC[C@@H]1Cc2cc(O)ccc2C2=C1c1ccc(O)cc1C[C@H]2CC`, the Potency was 43.2 µM (active).

Turning to `Brc1c(Br)c(Br)c2[nH]cnc2c1Br`, the Potency was 27.3 µM (active).

Take `COc1cc(/C=C(\C#N)C(=O)c2ccc(O)c(O)c2)cc(I)c1O`: the Potency is 24.3 µM (active).

With `C[C@](Cc1ccc(O)c(O)c1)(NN)C(=O)O`, the activity change, negative = inhibition worked out at 0.684%.

Regarding `NS(=O)(=O)c1cccc2c1c([N+](=O)[O-])cc1nc(O)c(O)nc12`, the activity change, negative = inhibition turned out to be 0.0632%.

For `N#C/C(=C\c1ccc(O)c(O)c1)C(=O)NCCc1ccccc1`, the Potency is 0.432 µM (active).

In the case of `NCC(O)C1CCCCCCC1` (stereo not given), the activity change, negative = inhibition was determined as 2.24%.

For `C=CCN1CCc2c(cc(O)c(O)c2Br)[C@@H](c2ccccc2)C1`, the activity change, negative = inhibition was found to be 5.44%.

Consider `CC(O)C(O)[C@H]1CNc2nc(N)[nH]c(=O)c2N1` (stereo not given in full), for which the activity change, negative = inhibition was found to be 4.12%.

Consider `Cn1c(=O)c2[nH]c(-c3ccc(S(=O)(=O)O)cc3)nc2n(C)c1=O`, for which the activity change, negative = inhibition was 1.75%.

On to `N=C(N)SCCc1cnc[nH]1`, for which the activity change, negative = inhibition was -1.52%.

For `Clc1nccc2c1ccc1ccccc12`, the activity change, negative = inhibition is 3.35%.

For the compound `Oc1cc(O)c2c(c1)O[C@H](c1ccc(O)c(O)c1)[C@@H](O)C2`, the activity change, negative = inhibition was 4.5%.

Regarding `NC/C=C\C(=O)O`, the activity change, negative = inhibition was determined as 4.36%.
